Measurements as given in PubChem BioAssay (NCATS).
Results filed as inconclusive are left out. Unmarked numbers belong to inactive results. Calls of active or inactive are those of the source. Calls come from the whole dose curve; as a rule, active = well fitted inhibition curve with a large enough effect; inconclusive = small, poorly fitted or top-dose-only effect; inactive = flat fitted curve, though single readings scatter.

tested on: HaCat; assay: Cytotoxic Profiling of Annotated Libraries Using Quantitative High-Throughput Screening (AID 1296008); conditions: Five cell lines viability, CellTiter-Glo ATP luminescence, 48-72 h; max response: hits give low values; note: nearly all actives have a fitted effect of over 60% in size
Outline: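 Cells exposed to compounds for 48 or 72 hr at 37 degrees Celsius. Viability read as ATP-coupled luminescence with CellTiter-Glo after 10 min at room temperature.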
% is set by controls: 0 for no effect and ±100 for the full control effect; potency is the fitted concentration of half-maximal effect.

Row | Structure (SMILES) | max response [%] | Potency
1 | C=C1C(=O)O[C@@H]2C[C@@]3(C)C[C@@H](O)C[C@H](C)C3=C[C@H]12 | -8.34 | –
2 | COc1cc(C#N)ccc1S(=O)(=O)Nc1ccc2c(c1)cc(C)c(=O)n2C | -9.16 | –
3 | C=C1C(=O)O[C@@H]2[C@H]1CCC(C)=C(CCC(=O)O)[C@@]2(C)O | 2.79 | –
4 | NC(N)=N/N=C/c1ccccc1Cl | -18.8 | –
5 | CC(C)CCNC(=O)[C@H](CC(C)C)NC(=O)[C@H]1O[C@@H]1C(=O)O | -18.1 | –
6 | Cn1ncnc1[C@H]1c2n[nH]c(=O)c3cc(F)cc(c23)N[C@@H]1c1ccc(F)cc1 | – | 3.17 µM (active)
7 | C=C1C(=O)OC2CC3(C)C(O)C(=O)C=C(C)C3CC12 (centres undefined) | 0.297 | –
8 | CN1c2c(nc(N)[nH]c2=O)NC[C@@H]1CNc1ccc(C(=O)N[C@@H](CCC(=O)O)C(=O)O)cc1 | -4.13 | –
9 | CC(C)c1ccc(-c2cc(=O)c3ccccc3o2)cc1 | -4.45 | –
10 | COc1ccc(Cl)c(Nc2ncnc3cc(OCC4CCN(C)CC4)c(OC)cc23)c1 | – | 4.11 µM (active)
11 | COc1ccc(S(=O)(=O)n2cnc3cc(C)c(C)cc32)cc1 | -14.6 | –
12 | Nc1ncnc2c1c(-c1ccc(Cl)cc1)nn2-c1cccc(-c2cnnn2Cc2cccc(-c3ccccc3)c2)c1 | -3.38 | –
13 | O=S(=O)(Nc1ccccc1N1CCCCC1)c1ccc(Cl)s1 | -19.5 | –
14 | O=C(Nc1nc2cc(C(F)(F)F)cc(NC3CC3)n2n1)c1cccnc1 | – | 4.61 µM (active)
